Data as given in PubChem BioAssay (NCATS).
Results filed as inconclusive are left out. Entries that show only a call come without a potency. Active and inactive are the calls of the source. Calls follow the shape of the dose curve; as a rule, active = well fitted curve in the direction sought with a large enough effect; inconclusive = small, poorly fitted or top-dose-only effect, or another doubt; inactive = no such curve, though single readings can be large; an effect the other way counts as inactive or inconclusive.

target: phosphoglycerate mutase (Leishmania major) (UniProt Q4Q090); test: qHTS Validation Assay to Find Inhibitors of Phosphoglycerate Mutase (AID 504548); details: biochemical enzyme activity; series mostly up to 57.5 µM;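 also: end-point luminescence from Kinase-GloPlus after the PGAM reaction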
Procedure, shortened: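 Inhibition of L. major PGAM was assessed by Kinase-GloPlus luminescence following a 45-minute room-temperature reaction with enzyme at 1.25nM final.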

Sequence of phosphoglycerate mutase (Leishmania major) (Q4Q090 1-553): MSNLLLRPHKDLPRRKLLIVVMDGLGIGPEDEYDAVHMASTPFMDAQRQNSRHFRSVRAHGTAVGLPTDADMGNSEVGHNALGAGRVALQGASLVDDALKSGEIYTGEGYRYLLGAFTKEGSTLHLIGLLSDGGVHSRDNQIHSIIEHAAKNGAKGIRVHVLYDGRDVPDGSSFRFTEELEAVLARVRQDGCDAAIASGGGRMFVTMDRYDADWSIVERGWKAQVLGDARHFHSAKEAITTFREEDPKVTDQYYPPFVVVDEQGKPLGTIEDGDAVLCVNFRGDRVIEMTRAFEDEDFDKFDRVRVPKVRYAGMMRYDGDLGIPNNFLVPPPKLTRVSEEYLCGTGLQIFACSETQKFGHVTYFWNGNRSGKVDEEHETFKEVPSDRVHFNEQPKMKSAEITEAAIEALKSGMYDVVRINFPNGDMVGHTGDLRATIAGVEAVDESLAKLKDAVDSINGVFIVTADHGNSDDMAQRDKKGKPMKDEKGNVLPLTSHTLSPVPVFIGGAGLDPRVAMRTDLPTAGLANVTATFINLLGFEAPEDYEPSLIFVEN

Row | Compound | outcome
1 | NC(=O)CN1CCCC1=O | inactive
2 | COC(=O)C1=CCCN(C)C1 | inactive
3 | O=C(O)c1nn(Cc2ccc(Cl)cc2Cl)c2ccccc12 | inactive
4 | COc1ccc(C(=O)N2CCCC2=O)cc1 | inactive

tested on: not listed separately; test: Inducers of the Endoplasmic Reticulum Stress Response (ERSR) in human glioma: Validation (AID 504836); details: human glioma cells, ER stress response reporter; series mostly up to 38.3 µM
Procedure, shortened: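 Stably transfected U87-MG human glioma cells carrying a GRP78-based luminescent sensor were seeded at 1000 cells/well, pin-dosed with compounds and incubated 16 h. Luciferase reagent was then added, and end-point luminescence was read after 10 min at room temperature.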

Row | Compound | outcome
5 | CC(N)C(=O)OC(C)(C)Cc1ccc(Cl)cc1 (stereo not given) | inactive
6 | Cc1ccc(N(CC2=NCCN2)c2cccc(O)c2)cc1 | inactive
7 | CN1CCN(C2Cc3ccccc3Sc3ccc(Cl)cc32)CC1 (stereo not given) | inactive
8 | CCOC(=O)C1=C[C@]2(CC)CCCN3CCc4c(n1c1ccccc41)[C@@H]32 | inactive
9 | c1cc(CN2CCCCC2)cc(OCCCNc2nc3ccccc3s2)c1 | inactive
10 | COC(=O)C1=C(C)NC(C)=C(C(=O)OC(C)(C)CN(C)CCC(c2ccccc2)c2ccccc2)C1c1cccc([N+](=O)[O-])c1 (stereo not given) | inactive
11 | Oc1ccc(O)cc1 | inactive
12 | NS(=O)(=O)c1cc2c(cc1Cl)NC(C1CC3C=CC1C3)NS2(=O)=O (stereo not given) | inactive
13 | NC(=O)CN1CCCC1=O | inactive
14 | OC(CN1CCC(Cc2ccc(F)cc2)CC1)c1ccc(Cl)cc1 (stereo not given) | inactive
15 | CC(C)(C)c1ccc(C(O)CCCN2CCC(C(O)(c3ccccc3)c3ccccc3)CC2)cc1 (stereo not given) | inactive
16 | O=C(O)CP(=O)(O)O | inactive
17 | Cc1ccc(C(=O)Nc2ccc(S(=O)(=O)O)c3cc(S(=O)(=O)O)cc(S(=O)(=O)O)c23)cc1NC(=O)c1cccc(NC(=O)Nc2cccc(C(=O)Nc3cc(C(=O)Nc4ccc(S(=O)(=O)O)c5cc(S(=O)(=O)O)cc(S(=O)(=O)O)c45)ccc3C)c2)c1 | inactive
18 | CCN(CC)CCOCCOC(=O)C1(c2ccccc2)CCCC1 | inactive
19 | O=C(Nc1ccc([N+](=O)[O-])cc1Cl)c1cc(Cl)ccc1O | inactive
20 | NC(N)=NCCC[C@H](N)C(=O)O | inactive
21 | COC(=O)C1=CCCN(C)C1 | inactive
22 | O=C(O)CCc1nc(-c2ccccc2)c(-c2ccccc2)o1 | inactive
23 | NC(N)=N/N=C/c1c(Cl)cccc1Cl | inactive
24 | CCC(=O)c1ccc2c(c1)N(CCCN(C)C)c1ccccc1S2 | inactive

Row | Compound | outcome
25 | O=C(CCNNC(=O)c1ccncc1)NCc1ccccc1 | inactive
26 | OCCN1CCN(CCCN2c3ccccc3C=Cc3ccccc32)CC1 | inactive
27 | O=C(O)c1nn(Cc2ccc(Cl)cc2Cl)c2ccccc12 | inactive
28 | CC(C(O)c1ccc(O)cc1)N1CCC(Cc2ccccc2)CC1 (stereo not given) | inactive
29 | CC1=C(CC(=O)O)c2cc(F)ccc2/C1=C\c1ccc(S(C)(=O)=O)cc1 | inactive
30 | NCCc1cnc[nH]1 | inactive
31 | CC1=C(C)C(=O)C(CCCCC#CCCCC#CCO)=C(C)C1=O | inactive
32 | CCc1cccc2c3c([nH]c12)C(CC)(CC(=O)O)OCC3 (stereo not given) | inactive
33 | CN(C)CCCN1c2ccccc2Sc2ccccc21 | inactive
34 | COCCc1ccc(OCC(O)CNC(C)C)cc1 (stereo not given) | inactive
35 | CC(C(=O)O)c1ccc(CC2CCCC2=O)cc1 (stereo not given) | inactive
36 | Cc1[nH]c(=O)c(C#N)cc1-c1ccc2nccn2c1 | inactive
37 | Cc1ccc(=O)n(-c2ccccc2)c1 | inactive
38 | COc1ccc(C(=O)N2CCCC2=O)cc1 | inactive
39 | C[N+](C)(C)CCCCCCCCCC[N+](C)(C)C | inactive
40 | CN1CCC(=C2c3ccccc3CC(=O)c3sccc32)CC1 | inactive
41 | OCc1cc(C(O)CNCCCCCCOCCCCc2ccccc2)ccc1O (stereo not given) | inactive
42 | CN(C)CCN(Cc1cccs1)c1ccccn1 | inactive
43 | CNC[C@H](O)c1ccc(O)c(O)c1 | inactive

target: Ubiquitin carboxyl-terminal hydrolase 1 (Homo sapiens) (UniProt O94782); test: Inhibitors of USP1/UAF1: Pilot qHTS (AID 504865); details: purified USP1/UAF1, Ub-rhodamine cleavage fluorescence; series mostly up to 114 µM;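 also: rhodamine fluorescence freed from ubiquitin-rhodamine substrate followed over time; top concentration of the series differs between compounds; nearly all actives have a fitted effect of over 35% in size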
Procedure, shortened: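 In 50mM HEPES pH 7.8 containing 0.5mM EDTA, 1mM TCEP, 0.1 mg/ml BSA and 0.01% Tween-20, 1nM USP1/UAF1 is exposed to compound for 15 min, then Ub-Rho (150nM final) is added and fluorescence is read over time.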

Sequence of Ubiquitin carboxyl-terminal hydrolase 1 (Homo sapiens) (O94782 whole entry, looked up): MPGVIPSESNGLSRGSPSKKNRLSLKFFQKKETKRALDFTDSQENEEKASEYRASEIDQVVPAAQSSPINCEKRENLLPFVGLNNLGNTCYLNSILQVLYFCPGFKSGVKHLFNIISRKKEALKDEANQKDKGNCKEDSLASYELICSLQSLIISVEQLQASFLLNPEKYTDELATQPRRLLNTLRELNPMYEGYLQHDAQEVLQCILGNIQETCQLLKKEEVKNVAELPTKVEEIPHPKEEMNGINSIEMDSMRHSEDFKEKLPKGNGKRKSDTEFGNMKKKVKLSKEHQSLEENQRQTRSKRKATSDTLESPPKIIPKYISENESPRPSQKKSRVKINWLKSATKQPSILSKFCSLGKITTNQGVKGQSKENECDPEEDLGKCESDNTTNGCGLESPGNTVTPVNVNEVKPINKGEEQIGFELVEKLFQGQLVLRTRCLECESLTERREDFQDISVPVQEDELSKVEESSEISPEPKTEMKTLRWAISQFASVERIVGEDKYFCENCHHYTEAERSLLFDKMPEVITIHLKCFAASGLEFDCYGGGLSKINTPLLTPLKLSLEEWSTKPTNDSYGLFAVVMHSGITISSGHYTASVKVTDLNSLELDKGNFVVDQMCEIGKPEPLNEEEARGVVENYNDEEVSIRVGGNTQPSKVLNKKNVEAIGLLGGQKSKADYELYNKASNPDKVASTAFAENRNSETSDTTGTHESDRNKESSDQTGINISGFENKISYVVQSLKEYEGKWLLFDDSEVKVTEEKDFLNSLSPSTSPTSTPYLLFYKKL

Row | Compound | Potency
44 | NC(=O)CN1CCCC1=O | inactive
45 | COC(=O)C1=CCCN(C)C1 | inactive
46 | O=C(O)c1nn(Cc2ccc(Cl)cc2Cl)c2ccccc12 | inactive
47 | COc1ccc(C(=O)N2CCCC2=O)cc1 | inactive

tested on: not listed separately; test: qHTS for Inhibitors of ATXN expression: Validation of Cytotoxic Assay (AID 588349); details: cytotoxicity counter-screen for ATXN expression inhibitors, cell viability; series mostly up to 57.1 µM
Procedure, shortened: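 HEK293 cells treated with titrated compound for 72 hr at 37 degrees C; viability read as intracellular ATP by CellTiter Glo luminescence.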

Row | Compound | outcome
48 | NC(=O)CN1CCCC1=O | inactive
49 | COC(=O)C1=CCCN(C)C1 | inactive
50 | O=C(O)c1nn(Cc2ccc(Cl)cc2Cl)c2ccccc12 | inactive
51 | COc1ccc(C(=O)N2CCCC2=O)cc1 | inactive

tested on: not listed separately; test: qHTS for Inhibitors of ATXN expression: Validation (AID 588378); details: cell-based ATXN2 expression reporter assay, luminescence; series mostly up to 57.1 µM; also: nearly all actives have a fitted effect of over 75% in size
Procedure, shortened: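 Compounds were pinned onto attached HEK293 cells carrying an ATXN2-firefly luciferase construct and incubated 24 hrs at 37 degrees C. Each well then received a fluorescent viability reagent followed by luciferase substrate for end-point luminescence.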

Row | Compound | Potency
52 | NC(=O)CN1CCCC1=O | inactive
53 | COC(=O)C1=CCCN(C)C1 | inactive
54 | O=C(O)c1nn(Cc2ccc(Cl)cc2Cl)c2ccccc12 | inactive
55 | COc1ccc(C(=O)N2CCCC2=O)cc1 | inactive
